# From PubChem BioAssay AID1159606 (Sanford-Burnham Center for Chemical Genomics, 2016)
# Screen size: about 360,000 compounds; about 7,300 (2%) were called active. Rule as the data show it: active = inhibition above about 50%; inactive = the rest. Only a selection was taken, and actives are over-represented in it overall.
# Assay: blockers of TWEAK-induced Fn14 reporter activity – luciferase reporter cells, uHTS, primary screen (AID 1159606)
# Details: TWEAK-stimulated Fn14 reporter cells, luciferase luminescence, 8 h; at 10 µM; active compounds read high
row,Compound,inhibition
1,Cc1ccc(N/C=C/C(=O)c2ccccc2)cc1C,66.8% (active)
2,CCCCN1C(=O)c2ccc(C(=O)Nc3ccc(S(=O)(=O)N(C)C)cc3)cc2C1=O,33.8% (inactive)
3,Cc1ccc2oc(=O)c3cnn(CC(=O)N4CCCCCC4)c3c2c1,-7.9% (inactive)
4,COc1ccc(-c2noc(CNC(=O)C(C)Oc3ccccc3)n2)cc1 (stereo unspecified),-2.29% (inactive)
5,Cc1nn(-c2ccccc2)c(C)c1/C=C/C(=O)OC(C)C(N)=O (stereo unspecified),-4.83% (inactive)
6,CCOC(=O)N1CCN(C(=O)C2CCCN(c3ncnc4c3sc3cccc(F)c34)C2)CC1 (stereo unspecified),28.8% (inactive)
7,CC(C)NC(=O)N1Cc2cc(C(=O)NCC(F)(F)F)nc(-c3cccc(-c4cc5ccccc5o4)c3)c2[C@@H]1CCO,37.6% (inactive)
8,CC1=NN(C(=O)CCCc2ccccc2)C(O)(C(F)(F)F)C1 (stereo unspecified),-10.4% (inactive)
9,CCc1ccccc1OCC(=O)Nc1ccc(C)c(S(=O)(=O)N2CCCCCC2)c1,12.8% (inactive)
10,c1ccc(-n2ncc3c(N4CCCC4)ncnc32)cc1,62.5% (active)
11,CCCCCCN1C[C@H](O)[C@@H](n2cc(C3CC3)nn2)C[C@@H]1c1ccc(Cl)cc1,-1.73% (inactive)
12,O=C(Nc1sc2c(c1-c1nc3ccccc3[nH]1)CCCC2)C1CC1,-8.49% (inactive)
13,O=[N+]([O-])c1cc2ccccc2nc1-c1ccccc1,-7.41% (inactive)
14,CCN(CC)CCOc1ccc2c(c1)C(=NNC(=O)c1ccccn1)c1cc(OCCN(CC)CC)ccc1-2,-85.7% (inactive)
15,O=C(Nc1ccc2c(c1)OCCO2)C1CCCC1,92.4% (active)
16,CCOc1ccc(C(=O)NC(=S)Nc2ccc(N3CCOCC3)c(Cl)c2)cc1[N+](=O)[O-],62.8% (active)
17,Cc1ccc(Cc2c(-c3ccc(C)cc3)nc3c4ccccc4ccn23)cc1,57.1% (active)
18,CSc1nc2nc3c(c(=O)n2[nH]1)CCC3,-0.44% (inactive)
19,COc1cc(-c2n[nH]c(=S)n2Cc2ccccc2)cc(OC)c1OC,-2.96% (inactive)
20,COc1ccc(CCNC(=O)COC(=O)Cc2cc(OC)c(OC)c(OC)c2)cc1,-9.86% (inactive)
21,CCN1C[C@@H]2[C@@H]3C(=O)N(C)C(=O)[C@@H]3[C@](C)(C1=O)N2C(=O)c1ccccc1,11.5% (inactive)
22,Cc1ccc(C)c2[nH]c(=O)c(CCNC(=O)CC(C)C)cc12,-18.2% (inactive)
23,O=C(COc1ccc(-n2cnnn2)cc1)Nc1ccccc1Cl,-14.3% (inactive)

row,Compound,inhibition
1,CCc1ccc(CN(C)C(=O)CCc2nnc(-c3ccc(-c4ccccc4)cc3)o2)nc1,35.3% (inactive)
2,O=C(NCc1cccnc1)c1cc(C2CCCN(C(=O)C3CCCCC3)C2)on1 (stereo unspecified),-5.87% (inactive)
3,COc1ccc(C(O)c2nc(-c3ccc(OC)nc3)cs2)cc1 (stereo unspecified),-2.94% (inactive)
4,CCOc1c2ccc(C(=O)NCc3ccc(OC(F)(F)F)cc3)cc2nn1C,-25.1% (inactive)
5,O=C(NCC(c1ccco1)N1CCc2ccccc2C1)c1ccccc1Cl (stereo unspecified),-3.94% (inactive)
6,Cc1cccc(NC(=O)c2ccc(S(=O)(=O)N(C)c3ccccc3)cc2)n1,31.6% (inactive)
7,Nc1ccccc1-c1nc2ccncc2[nH]1,-11.5% (inactive)
8,Cc1csc(=O)n1CCC(=O)OCC(=O)Nc1ccc(N2CCOCC2)cc1,-8.76% (inactive)
9,Clc1ccc(-c2cc(-c3ccccn3)on2)c(Cl)c1,83.2% (active)
10,Clc1ccc(-c2nnc(SCc3nc4ccccc4s3)o2)cc1,-3.77% (inactive)
11,COc1ccc(N(CC(=O)Nc2ccc(C)cc2C)S(=O)(=O)c2ccccc2[N+](=O)[O-])c(OC)c1,0.97% (inactive)
12,Cc1ccc(S(=O)(=O)CCC(=O)Nc2nnc(CC(C)C)s2)cc1,-1.46% (inactive)
13,O=C1NC[C@H](CCCCN2CCN(CCc3ccccc3)C(=O)C2=O)N(CC2CCCCC2)C1=O,-2.45% (inactive)
14,Cc1nn(-c2ccccc2)c(C)c1NC(=O)CCl,6.77% (inactive)
15,O=C(COc1ccccc1)N1CCN=C1SCc1cccc(F)c1,-2.31% (inactive)
16,CCCOc1ccccc1-c1nc(SCCC(=O)O)n[nH]1,-9.1% (inactive)
17,O=C(Nc1ccc2c(c1)OCCO2)C1CCCN(c2ncccn2)C1 (stereo unspecified),67.2% (active)
18,CC(Oc1ccc2c(-c3ccccc3)cc(=O)oc2c1)C(=O)NC(Cc1c[nH]c2ccccc12)C(=O)O (stereo unspecified),-2.3% (inactive)
19,CCCS(=O)(=O)NC(=O)C1(C)CCCN(C(=O)c2cccs2)C1 (stereo unspecified),-4% (inactive)
20,COC(=O)[C@]12CCCCC=C1N(CCC1=CCCCC1)C(=O)[C@H](CC(=O)N1CCSCC1)C2,-9.15% (inactive)
21,O=c1c2ccccc2ncn1CCc1ccncc1,-5.08% (inactive)
22,CC1CN(c2cc(=O)n(Cc3ccc(F)cc3)c(=O)[nH]2)CC(C)O1 (stereo unspecified),-5.29% (inactive)
23,CSc1nc(-c2ccco2)nn1C(=O)c1ccccc1Cl,51% (active)

row,Compound,inhibition
1,COc1ccc(Nc2cc(=O)oc3ccccc23)cc1,12.8% (inactive)
2,Cc1cc(C)cc(NC(=O)N2CCCCCCC2)c1,-11.9% (inactive)
3,Cc1ccc(S(=O)(=O)N2CCC(=O)N([C@H](COCc3ccccc3)Cc3ccccc3)CC2)cc1,1.7% (inactive)
4,COc1ccccc1N1CCN(C(=O)CCS(=O)(=O)c2ccc3c(c2)NC(=O)C(C)S3)CC1 (stereo unspecified),21.7% (inactive)
5,S=C(Nc1ccccc1)Nc1ccc2ccccc2c1,0.33% (inactive)
6,C=CCn1c(SCC(=O)NC(=O)Cc2ccccc2)nc2ccccc2c1=O,14% (inactive)
7,C=CCOc1cccc(CNn2cn[nH]c2=S)c1,22.9% (inactive)
8,O=C(NCc1cccnc1)c1cc(C2CCCN(C(=O)CCCc3ccccc3)C2)on1 (stereo unspecified),0.68% (inactive)
9,COc1cc(OC)c2c(-c3cccc(-c4cccc(N)c4)c3)cc(=O)oc2c1,54.3% (active)
10,CCCc1cc(=O)oc2c(C)c(OC(C)C(=O)NCC(O)c3ccccc3)ccc12 (stereo unspecified),-28.2% (inactive)
11,Cc1ccc(NC(=O)COC(=O)CN2CCSC2=O)cc1F,1.95% (inactive)
12,Cc1c(NC(=O)c2coc(=O)c(Br)c2)c(=O)n(-c2ccccc2)n1C,65.9% (active)
13,COc1ccc(NC(=O)CN(C)C(=O)Cc2coc3cc(C)c(C)cc23)cc1,-4.06% (inactive)
14,CCCCCCN1C[C@@H](O)[C@H](n2cc(COC(=O)c3ccccc3)nn2)C[C@@H]1c1ccc(Cl)cc1,11.1% (inactive)
15,CC(C)C[C@H]1CNC(=O)C(=O)N1C[C@@H]1CCCN1C[C@H](Cc1ccccc1)N1C[C@H](CC(C)C)N(CC2CCCCCC2)C(=O)C1=O,5.6% (inactive)
16,CC1=CC(=C(C#N)c2nc3ccccc3s2)C=C(C)N1c1ccc(F)cc1F,55.1% (active)
17,O=C(NCc1ccccc1)C1c2ccccc2OCC(=O)N1CCCN1CCOCC1 (stereo unspecified),-1.12% (inactive)
18,CCc1nc2ccc(C(=O)Nc3cc(-c4ccccc4)ccc3OC)cn2c1N(CC)CC(=O)N(C)C,9.07% (inactive)
19,CCCc1[nH]nc2c1C(C1CC=CCC1)C(C#N)=C(N)O2 (stereo unspecified),53.8% (active)
20,COc1ccc(Nc2cc(Sc3ccc(OC)cc3)ncn2)cc1,69.9% (active)
21,O=C1OC(Oc2ccc(Br)cc2)(c2ccccc2)c2ccccc21 (stereo unspecified),7.48% (inactive)
22,OCCc1ccc(NCCc2ccco2)cc1,-21.3% (inactive)
23,CN(CC(=O)Nc1ccc(Cl)c(C(F)(F)F)c1)C(=O)CCC(=O)c1ccccc1,7.71% (inactive)

row,Compound,inhibition
1,COc1ccc(-c2cc3nc(NCCOc4ccccc4)ccn3n2)cc1,5.16% (inactive)
2,CCOCCCN(C)C1CCN(C(=O)c2oc3ccccc3c2NC(=O)COc2cccc(C)c2)CC1,-4.99% (inactive)
3,COC(=O)c1ccc2c(c1)S(=O)(=O)NC2C (stereo unspecified),-6.18% (inactive)
4,COc1ccc(-c2cc(C(=O)NCCCN3CCCC3=O)c3ccccc3n2)cc1OC,-9.51% (inactive)
5,Nc1[nH]c(C(=O)c2ccccc2)c(-c2ccncc2)c1C(=O)NCc1cccc2ccccc12,36% (inactive)
6,O=C1C2CCCN2C(=O)N1CCCCN1CCN(c2cccc(C(F)(F)F)c2)CC1 (stereo unspecified),-4.34% (inactive)
7,Cc1ccc(Nc2nc(CSc3nnc(-c4ccncc4)n3-c3ccccc3C)cs2)cc1,74.3% (active)
8,COC(=O)Cc1[nH]n(-c2nc3ccccc3s2)c(=O)c1C(C)=Nc1ccc(OC)cc1,101% (active)
9,O=C(COC(=O)c1cc(=O)[nH]c2ccccc12)Nc1nc(-c2cccc(Br)c2)cs1,75.8% (active)
10,CN(C(=O)c1cccc(OC2CCN(S(=O)(=O)N(C)C)CC2)c1)C1CCOC1 (stereo unspecified),-26.3% (inactive)
11,COCc1nnc(NC(=O)c2ccc3c(c2)OCO3)s1,14.7% (inactive)
12,CCN(C(=O)Nc1cccc2ccccc12)c1ccccc1,11.9% (inactive)
13,O=C(CCNC(=O)Cn1ccc2ccccc2c1=O)NCCC1=CCCCC1,-2.43% (inactive)
14,COc1ccc(C2OC(CCc3ccccc3)Cc3[nH]c(=S)[nH]c(=O)c32)cc1 (stereo unspecified),-31.7% (inactive)
15,CC(=O)N1CCCc2cc(S(=O)(=O)CCC(=O)N3CCN(c4ccccc4)CC3)ccc21,-26.2% (inactive)
16,Cc1cccc(CCNC(=O)Cn2ncc3c([nH]c4ccc(C)cc43)c2=O)c1,-15.4% (inactive)
17,COc1ccc(CC(=O)Nc2ccccc2NC(=O)c2ccco2)cc1OC,-18.6% (inactive)
18,O=C(Nc1ccn(Cc2ccccc2)n1)c1n[nH]c([N+](=O)[O-])c1Cl,73.8% (active)
19,CCOC(=O)[C@]12CCCC=C1N(Cc1cccc3ccccc13)C(=O)[C@H](CC(=O)NCC13CC4CC(CC(C4)C1)C3)C2,25.4% (inactive)
20,COc1cc(SC)ccc1C(=O)NNC(=O)C1COc2ccccc2O1 (stereo unspecified),-29.7% (inactive)
21,Cc1ccc(NS(=O)(=O)c2cc3c(cc2Br)NC(=O)CO3)cc1C,19.6% (inactive)
22,Cc1nccn1-c1ccc(NC(=O)[C@H]2O[C@@H](n3ccc(=O)[nH]c3=O)[C@H](O)[C@@H]2O)cc1,-4.03% (inactive)
